The results in this text go back to ChEMBL document CHEMBL3433997, “St. Jude Leishmania screening dataset” (2016).

“And” between values parts separate entries of the source, which are not always exact repeats. Identical values can stand only once.

For the first experiment, the target named is Solute carrier family 2, facilitated glucose transporter member 1 (Homo sapiens) (UniProt P11166). Description: ST_JUDE_LEISH: Cytotoxicity at 2uM final concentration against transgenic Leishmania Mexicana promastigotes LmGLUT1 that are glucose transport deficient and complemented with the human glucose transporter GLUT1. Activity is measured by DNA content using SYBR green in vitro. The format is functional.
Sequence of Solute carrier family 2, facilitated glucose transporter member 1 (Homo sapiens) (P11166 whole entry): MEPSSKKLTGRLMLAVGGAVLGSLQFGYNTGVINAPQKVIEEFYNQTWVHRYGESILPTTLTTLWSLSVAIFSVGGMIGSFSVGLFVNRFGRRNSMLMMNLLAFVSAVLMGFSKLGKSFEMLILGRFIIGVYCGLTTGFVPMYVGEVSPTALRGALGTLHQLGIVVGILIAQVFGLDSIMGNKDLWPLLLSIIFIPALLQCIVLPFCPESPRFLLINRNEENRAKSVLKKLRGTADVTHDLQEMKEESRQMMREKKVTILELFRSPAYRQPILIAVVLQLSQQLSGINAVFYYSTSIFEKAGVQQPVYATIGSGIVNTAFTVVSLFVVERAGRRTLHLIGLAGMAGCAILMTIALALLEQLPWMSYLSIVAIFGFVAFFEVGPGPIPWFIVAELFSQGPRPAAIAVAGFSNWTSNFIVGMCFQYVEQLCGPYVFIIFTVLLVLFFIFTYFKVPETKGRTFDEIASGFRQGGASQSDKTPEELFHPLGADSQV
Turning to `c1ccc(C(c2ccccc2)N2CCC(NCc3ccc(OCCCN4CCCCC4)cc3)CC2)cc1`, the inhibition (as a rule, the drop in the measured response relative to a control, in per cent) was found to be 8.52%.
For the molecule `Cc1ccc(CCOCCCCCNCC(O)c2cc(Cl)c(N)c(Cl)c2)cc1` (centres undefined), the inhibition came out at 1.04%.
The same measure, in the same setting: under `CCN1CCC(N(Cc2ccc(-c3ccc(C(F)(F)F)cc3)cc2)C(=O)Cn2c(SCc3cccc(F)c3F)cc(=O)c3ccccc32)C1` (centres undefined) stands 0.27%; under `O=c1cc(NCCC(CNCCc2ccccc2)NCc2cc(Br)cc(Br)c2)[nH]c2ccccc12` (centres undefined), -5.14%; under `CCN(CCCN1CCCCC1)c1cc(C)nc(Nc2ccc(C)cc2)n1`, 0%.
On the same count and under the same terms, under `COc1cc2c(cc1C(F)(F)F)N(C(=O)Nc1cc(OC(F)(F)F)cc(-c3cccnc3)c1)CC2` stands -0.39%.
On the same count and under the same terms, under `Cn1nccc1C(=O)NCCNCc1cccc(-c2ccc(-c3nc4ccccc4[nH]3)s2)c1` stands -0.55%; under `Cn1cc(CCNc2ccnc(N3CCC(c4ncc[nH]4)CC3)n2)c2ccccc21`, -2.77%; under `CCOC(=O)c1ccc(COc2ccc(C)nc2)cc1`, -1.54%.

In another experiment the target is Hexose transporter 1 (Plasmodium falciparum) (UniProt O97467). In words: ST_JUDE_LEISH: Cytotoxicity at 2uM final concentration against transgenic Leishmania Mexicana promastigotes LmPfHT that are glucose transport deficient and complemented with the Plasmodium falciparum hexose transporter. Activity is measured by DNA content using SYBR green in vitro. The format is functional.
With `O=C1COC(c2ccccc2)(c2ccccc2)CN1CC1CCN(Cc2ccc(O)cc2Cl)C1` (centres undefined), the inhibition came to 1.71%.
On the same count and under the same terms, under `c1cncc(NCc2ccc(-c3cc4ccncc4cc3OC3CCNCC3)s2)c1` stands 5.2%; under `CC(=O)Nc1ncc(C(=O)Nc2cccc(-c3cccc(-c4nc5cc(C(F)(F)F)ccc5[nH]4)c3)c2)s1`, 0.35%; under `N#CCCN1CCN(Cc2cccc(-c3ccc(-c4nc5cc(F)ccc5[nH]4)cc3)c2)CC1`, 0.68%.
With `CCCN(CCC)C(=O)c1cc(C(=O)N[C@@H](Cc2ccccc2)[C@H](O)CNCc2cccc(C(F)(F)F)c2)cc(N2CCCCS2(=O)=O)c1`, the inhibition was -0.49%.
The same measure, in the same setting: under `CCn1c(CN2CCN(Cc3ccccc3)CC2)nc2cc(NC(=O)c3cccs3)ccc21` stands 1.22%.
The same measure, in the same setting: under `Cc1cc(CN2CCC(N3CC(c4ccccc4)(c4ccccc4)OCC3=O)C2)ccc1O` (centres undefined) stands 0.87%; under `CN(Cc1cnc2nc(N)nc(N)c2n1)c1ccc(C(=O)N[C@@H](CCC(=O)O)C(=O)O)cc1`, 2.33% and 2.91% and 0.06%.
On the same count and under the same terms, under `Fc1ccc2[nH]c(-c3cccc(-c4cccc(CNCc5ccccc5)c4)c3)nc2c1` stands -0.96%; under `CCCCCCCCCn1c(NCc2cc(Cl)ccc2O)nc2ccccc21`, 1.33%.
For the molecule `CC1CN(Cc2cccc(F)c2)CCN1c1ccc(NC(=O)c2ccc(F)cc2)cc1` (centres undefined), the inhibition is 1.55%.
The same measure, in the same setting: under `Fc1ccccc1C=NNc1ccnc2cc(Cl)ccc12` stands 7.17%; under `O=C(O)c1ccc2nc(-c3ccccn3)c(-c3ccccn3)nc2c1`, -3.35%; under `Cn1ncc2c3c(CCN4CCC(NCc5ccc6c(c5)NC(=O)CO6)CC4)c(Cl)cnc3ccc21`, 2.09%.
The same measure, in the same setting: under `COc1ccc2nccc(N(C)CC3(O)CCN(CCc4ccc5c(c4)OCCO5)CC3)c2n1` stands 0.73%; under `O=C1C(c2ccccc2)=C(Nc2ccc([N+](=O)[O-])cc2)c2ccccc21`, 9.53%.
The same measure, in the same setting: under `Cc1ccc(NC(=O)NC2CCN(c3ccnc4cc(Cl)ccc34)C2)cc1` (centres undefined) stands 4.46%; under `Cn1nccc1C(=O)NCCNCc1ccc(-c2cccc(-c3nc4cc(C(F)(F)F)ccc4[nH]3)c2)cc1`, 1.93%.
As to `CCC(C)Oc1ccc2nc(N)nc(N)c2c1Cl` (centres undefined), the inhibition came to 55.9%.
On the same count and under the same terms, under `CCOc1ccc2c(=NN=Cc3ccc(F)cc3)cc(C)[nH]c2c1` stands 3.21%; under `Nc1ncnc2occ(-c3ccc(NC(=O)Nc4cc(C(F)(F)F)ccc4F)cc3)c12`, 2.93%.
On the same count and under the same terms, under `CCCCNC(=O)C1CCCN(C(=O)c2ccc(O)c(-c3ccc(Cl)c(Cl)c3)c2)C1` (centres undefined) stands 1.16%; under `N#Cc1cccc(COC(=O)C2=C(COc3ccccc3Cl)NC(=O)NC2c2c[nH]c3cnccc23)c1` (centres undefined), 6.63%; under `CCOc1ccc2nc3cc([N+](=O)[O-])ccc3c(N)c2c1`, 7.59%.
The same measure, in the same setting: under `CCc1cc2c(cc1OCCN(C)C)N(C(=O)Nc1ccc(-c3ccncc3)c(Cl)c1)CC2` stands 6.4%; under `Cc1cc(N2CCC(NS(=O)(=O)c3ccc(F)cc3)CC2)nc(Nc2cccc(C#N)c2)n1`, 46.5%.
Take `Cc1cccc2nc(-c3ccc(-c4cccc(NC(=O)NCc5ccccc5)c4)cc3)[nH]c12`: the inhibition worked out at 1.64%.
Same read-out and setting: under `CS(=O)(=O)c1ccc2[nH]c(-c3cc(-c4ccc(OCCN5CCOCC5)cc4)cnc3N)nc2c1` stands 6.02%; under `Cc1cc(NC2CCN(Cc3ccccc3)CC2)nc(NCCCCc2ccccc2)n1`, 17.5%.
Same read-out and setting: under `CCCC1N=C(N)N=C(N)N1c1cccc([N+](=O)[O-])c1` (centres undefined) stands -0.09%; under `Fc1ccc(C=NN=c2cc[nH]c3ccc(C(F)(F)F)cc23)cc1`, 6.15%.
Still for that read-out and setting: under `c1ccc(C(c2ccccc2)N2CCC(NCc3ccc(OCCCN4CCCCC4)cc3)CC2)cc1` stands 11.3%; under `Cc1ccc(CCOCCCCCNCC(O)c2cc(Cl)c(N)c(Cl)c2)cc1` (centres undefined), -1.13%.
For `CCN1CCC(N(Cc2ccc(-c3ccc(C(F)(F)F)cc3)cc2)C(=O)Cn2c(SCc3cccc(F)c3F)cc(=O)c3ccccc32)C1` (centres undefined), the inhibition was -0.31%.
Still for that read-out and setting: under `O=c1cc(NCCC(CNCCc2ccccc2)NCc2cc(Br)cc(Br)c2)[nH]c2ccccc12` (centres undefined) stands -3.71%; under `CCN(CCCN1CCCCC1)c1cc(C)nc(Nc2ccc(C)cc2)n1`, 1.61%; under `COc1cc2c(cc1C(F)(F)F)N(C(=O)Nc1cc(OC(F)(F)F)cc(-c3cccnc3)c1)CC2`, 1.79%.
As to `Cn1nccc1C(=O)NCCNCc1cccc(-c2ccc(-c3nc4ccccc4[nH]3)s2)c1`, the inhibition is -0.8%.
The same measure, in the same setting: under `Cn1cc(CCNc2ccnc(N3CCC(c4ncc[nH]4)CC3)n2)c2ccccc21` stands -1.57%; under `CCOC(=O)c1ccc(COc2ccc(C)nc2)cc1`, -0.85%.
